# CYP2C19 inhib – blockers of cytochrome P450 2C19 activity – biochemical, luminescence, ADME assay, primary screen; AID 778, 2007; CYP2C19 Supersomes, luciferin-H EGE luminescence, 30 min; 21% of 96,000 active; inhibition, % at 5 µM;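 active = CYP2C19 inhibition above a set limit at 5 µM in the primary screen, cut at about 50% in these data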
# Target sequence (P33261 whole entry, looked up): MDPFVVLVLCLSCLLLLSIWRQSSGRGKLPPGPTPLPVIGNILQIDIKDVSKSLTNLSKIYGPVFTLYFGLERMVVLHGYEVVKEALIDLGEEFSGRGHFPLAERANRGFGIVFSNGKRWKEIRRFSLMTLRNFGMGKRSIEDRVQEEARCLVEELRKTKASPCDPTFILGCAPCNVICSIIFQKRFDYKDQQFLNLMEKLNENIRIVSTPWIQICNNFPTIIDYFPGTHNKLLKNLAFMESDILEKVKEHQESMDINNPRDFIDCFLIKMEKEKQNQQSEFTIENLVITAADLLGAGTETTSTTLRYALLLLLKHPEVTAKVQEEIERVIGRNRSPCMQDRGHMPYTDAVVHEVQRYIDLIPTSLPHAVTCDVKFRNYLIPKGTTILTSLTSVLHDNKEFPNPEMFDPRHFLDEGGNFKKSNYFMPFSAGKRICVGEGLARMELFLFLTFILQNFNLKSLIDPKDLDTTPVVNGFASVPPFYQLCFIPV
# Mac1 fbg inh – inhibitors of CD11b/CD18 adhesion to fibrinogen, primary screen, K562 cells, luminescence. inhibition, % at 10 µM. ATPlite luminescence; Mn2+ added to activate the integrin. 0.54% of 93,000 active. AID 1497, 2009;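 active = primary inhibition of 50% or more at 10 µM, then 40% or more on retest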
# Mac1 fbg enh – enhancers of CD11b/CD18 adhesion to fibrinogen, primary screen, K562 cells, luminescence; activation, % at 10 µM; ATPlite luminescence; 0.07% of 93,000 active; AID 1499, 2009;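 active = 10 µM primary screen giving 50% or more activity, confirmed by 40% or more on retest at that dose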
# CYP2C9 activ – human CYP2C9 activators, primary screen, biochemical, luminescence | recombinant CYP2C9, luciferin-H conversion; hits give high values; factor 1 = untreated enzyme, 0 = blocked | activation factor at 5 µM | 1.4% of 96,000 active | AID 1024, 2008;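 active = activation factor of 2 or more for CYP2C9 at a 5 µM dose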
# CYP2C19 act – human CYP2C19 activators, primary screen, biochemical, luminescence | activation factor at 5 µM | recombinant CYP2C19, luciferin-H EGE luminescence; hits give high values; 0 = fully inhibited enzyme, 1 = untreated enzyme | 96,000 tested, under 10 active;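 active = activation factor of at least 2 at 5 µM in the primary screen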
# CYP2C9 inhib – blockers of cytochrome P450 2C9 activity – biochemical, luminescence, ADME assay, primary screen; CYP2C9 Supersomes, luciferin-H conversion; inhibition, % at 5 µM; 20% of 96,000 active; AID 777, 2007;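 active = blocking of liver enzyme CYP2C9 beyond about 50% at 5 µM, limit read from the data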
# Hits are given with their value; . = inactive; / = not tested or not shown. Sampled rows, rich in hits. Any-hit rate of the full collection: about 28%.
SMILES,CYP2C19 inhib,Mac1 fbg inh,Mac1 fbg enh,CYP2C9 activ,CYP2C19 act,CYP2C9 inhib
COc1ccc(C2(CNC(=O)Cc3ccc(OC)c(OC)c3)CCOCC2)cc1,.,/,/,.,.,.
COC(=O)c1ccc(NC(=O)C2CCCN(S(=O)(=O)c3cnc[nH]3)C2)cc1 (stereo not given),78.8,.,.,.,.,86.4
CC1CCCCN1S(=O)(=O)c1ccc(NC(=O)c2cccs2)cc1 (stereo not given),56,.,.,.,.,74
Cc1ccc(C(=O)NC2CCCCC2)cc1,.,/,/,.,.,.
Cc1[nH][nH]c(=O)c1C(c1ccc(-c2ccc(Cl)c(Cl)c2)o1)c1c(C)[nH][nH]c1=O,59,.,.,.,.,.
O=C(O)COc1ccc(-c2nnn(CC(=O)O)n2)cc1,.,.,.,.,.,.
COc1ccccc1CP(=O)(c1ccccc1)c1ccccc1,/,.,.,/,/,/
COC(=O)CN1C(c2ccccc2)=Nc2ccc(Cl)cc2C1c1ccccc1 (stereo not given),.,.,.,.,.,.
Cc1cccc(NS(=O)(=O)c2cnc(Cl)c(Br)c2)n1,/,.,.,/,/,/
S=c1[nH]nc(-c2cccnc2)o1,.,.,.,.,.,.
Cn1c(SCC(=O)O)nnc1C1CCCCC1,.,.,.,.,.,.
CCOC(=O)N1CCN(C(=O)CCn2c(=S)[nH]c3cc(OCC)c(OCC)cc3c2=O)CC1,.,.,.,.,.,.
Cc1[nH]c2ccccc2c1SCC(=O)N1CCOCC1,92.7,.,.,.,.,.
Cn1c(=O)c2c(n(Cc3ccccc3)c1=O)NC(=O)C2CC(=O)O (stereo not given),.,.,.,.,.,.
N/C(=N\OC(=O)Cc1ccc(Cl)cc1)c1cccnc1,.,.,.,.,.,.
CCCS(=O)(=O)n1nc(-c2ccc(OC)cc2)cc1N,94,.,.,.,.,87
CC(=O)c1cccc(NC(=O)c2ccc(N(Cc3ccccc3)S(C)(=O)=O)cc2)c1,.,.,.,.,.,.
CNc1cc(CS(=O)c2ccccc2)nc(-c2ccccc2)n1 (stereo not given),92.6,/,/,.,.,.
O=C(Nc1ccc(S(=O)(=O)N2CCCCC2)cc1)c1ccc(CN2CCc3ccccc3C2)cc1,.,/,/,.,.,68.0
O=C(c1ccc(COCC(F)(F)F)o1)N1CCCCCC1,51,/,/,.,.,.
Cc1cc(NCCO)c2cc(O)ccc2n1,.,.,.,.,.,.
CC(C)(C)Nc1nc(NC(C)(C)C)nc(-n2ccnc2)n1,.,.,.,.,.,63
N#C/C(=C\c1ccc(O)c(O)c1)S(=O)(=O)c1ccccc1,.,81.8,.,.,.,.
COC(=O)c1cccc(NS(=O)(=O)c2ccc(OC)c(OC)c2)c1C,.,.,.,.,.,.
CCCCNC(=O)CSc1nc2cc(OC)c(OC)cc2c(=O)n1Cc1ccc(OC)cc1,.,/,/,.,.,68.0
SMILES,CYP2C19 inhib,Mac1 fbg inh,Mac1 fbg enh,CYP2C9 activ,CYP2C19 act,CYP2C9 inhib
COc1cc(NC(=O)Cn2nnc(-c3ccncc3)n2)cc(OC)c1,89,.,.,.,.,92
CCCc1nc(N2CCCC2)c(C#N)c2c1CCCC2,.,.,.,.,.,73.4
CCN(CC)C(=O)c1cccc(-c2ccc(OC)cc2)c1,68.9,.,.,.,.,.
CCOC(=O)N1CCN(C(=O)c2ccc3c(=O)n(CCC4=CCCCC4)c(=S)[nH]c3c2)CC1,.,.,.,.,.,.
CCCCCNC(=O)c1ccc2c(=O)[nH]c3c(C(=O)NCC4CCCO4)sc(=S)n3c2c1 (stereo not given),.,.,.,.,.,95
CCOc1ccccc1/C=C(/NC(=O)c1ccccc1)C(=O)N(CC)CC,/,.,.,/,/,/
CC1(C)C2CCC13CS(=O)(=O)N[C@@H]3C2 (stereo not given in full),.,.,.,.,.,.
CCOc1ccc2[nH]c(=O)c(CN(Cc3ccccc3)C(=O)N3CCCC3)cc2c1,.,.,.,.,.,.
c1ccc2c(c1)CCN(c1nc3cc4c(cc3s1)OCCO4)C2,.,.,.,.,.,.
CCOC(=O)C1C(=O)C=C(c2ccc(C)cc2)CC1c1cccc([N+](=O)[O-])c1 (stereo not given),/,.,.,/,/,/
Cc1cccc(C(=O)NCCN2CCN(c3ccccc3)CC2)c1,.,.,.,.,.,.
CCCC(CCC)C(=O)Nc1ccncc1,90.6,.,.,.,.,78.8
CC(C)NC(=O)C1CC(=O)N(C(C)c2ccccc2)C1 (stereo not given),.,.,.,.,.,.
N#Cc1c(NC(=O)c2cc(-n3cnnc3)ccc2Cl)sc2c1CCCC2,.,.,.,.,.,.
CCOc1ccc(C(C)NC(=O)Nc2ccccc2C(=O)OC)cc1 (stereo not given),70,.,.,.,.,.
COc1ccccc1OCc1ccc(C(=O)NCc2ccco2)o1,76,.,.,.,.,.
COc1ccccc1NC(=O)NC1(C(=O)N2CCC(O)CC2)CCCCC1,.,.,.,.,.,.
CCn1cc(C(=O)NCc2ccc3c(c2)OCO3)c(=O)c2cc(F)c(N3CCN(C(=O)c4ccco4)CC3)cc21,.,.,.,.,.,58
COC(=O)Cc1c(C)c2c(OCc3nn[nH]n3)cc(C)cc2oc1=O,.,.,.,.,.,.
Cc1nc2ccccc2c2c1C(=O)N(C1CCCCCCC1)C2=O,.,.,.,.,.,.
COc1ccccc1NC(=O)c1csc2c1CCCC2,.,/,/,2.4,.,.
COc1cccc(-n2nnnc2SCC(=O)NCc2ccco2)c1,.,.,.,.,.,.
O=C(CSc1nnnn1-c1ccccc1)CC(=O)Nc1ccc(Cl)cc1,.,.,.,2.4,.,.
CNC(=O)c1sc(-c2ccc(Cl)cc2)nc1C,.,.,.,.,.,.
COC(=O)c1ccccc1NC(=O)C1CCN(S(=O)(=O)c2cc(C)ccc2OC)CC1,86,.,.,.,.,88
SMILES,CYP2C19 inhib,Mac1 fbg inh,Mac1 fbg enh,CYP2C9 activ,CYP2C19 act,CYP2C9 inhib
CCOC(=O)NC(Nc1cc(C)ccn1)(C(F)(F)F)C(F)(F)F,54,.,.,.,.,.
Cc1cc(C(=O)CSc2nc3ccccc3[nH]2)c(C)n1C,87,.,.,.,.,60
O=C(NCCc1ccccc1)c1ccccc1NS(=O)(=O)N1CCCC1,89,.,.,.,.,86
Cc1cc(NC(=O)NC2CCCN2S(=O)(=O)c2ccc(Cl)cc2)no1 (stereo not given),80,.,.,.,.,60
S=c1[nH]nc(-c2ccc3ccccc3n2)o1,.,.,.,.,.,53
CN(C)S(=O)(=O)c1ccc(-c2ccccc2)cc1,.,.,.,.,.,.

# High-throughput results (PubChem BioAssay)
